These are literature values, as cited in PubChem BioAssay AID977608.

The campaign covered roughly 4,300 compounds. About 4,300 (100%) were called active. The limit is not given here; nearly all actives have IC50 up to about 1400 µM. So high a share suggests a set chosen from earlier hits. The list shows a part of the results.

The data set in a line: protein-ligand inhibition affinities from structures – PDB-derived complexes (AID 977608).

As usually defined, the IC50 is the point on the concentration scale where inhibition reaches its midpoint. Take `O=C(Cc1ccccc1)Nc1nnc(CC=S)s1`: for the setting “literature IC50, protein: human glutaminase, PDB entry 3vp1”, the IC50 was 3300 nM (active).

On to `COc1cc(-c2ccc(NNc3ccc4c(S(O)(O)O)cc(S(O)(O)O)c(N)c4c3O)c(OC)c2)ccc1N=Nc1ccc2c(S(O)(O)O)cc(S(O)(O)O)c(N)c2c1O`, for which the IC50 (literature IC50, protein: Macrophage migration inhibitory factor, PDB entry 3u18) is 810 nM (active).

In the case of `O=c1cc([C@H]2CCN[C@@H](Cc3ccccc3)C2)o[nH]1`, the IC50 (literature IC50, protein: plasminogen kringle 1, PDB entry 4cik) is 370 nM (active).

On to `C[C@@]1(c2cc(NC(=O)c3ccc(Cl)cn3)ccc2F)C[C@@H]2C[C@@H]2C(N)N1` (stereo not given in full), for which, under “literature IC50, protein: BETA-SECRETASE 1, PDB entry 4bfd”, the IC50 is 96 nM (active).

`CN(C)c1ccc2c(c1)CCN(c1cccc(-c3cc(Nc4ccc(C(=O)N5CCOCC5)cn4)c(=O)n(C)c3)c1CO)C2=O`: where the note is “literature IC50, protein: Tyrosine-protein kinase BTK, PDB entry 4rfy”, the IC50 is 100 nM (active).

`C[C@H](O[P+](O)(O)O)[C@H](NC(=O)[C@H](CO)NC(=O)[C@H](Cc1cncn1CCCCCCCCc1ccccc1)NC(=O)CCCNC(=O)c1ccccc1)C(N)=O`: where the note is “literature IC50, protein: Serine/threonine-protein kinase PLK1, PDB entry 4whl”, the IC50 was 400 nM (active).

As to `C[C@@H](O[P+](O)(O)O)[C@H](NC(=O)[C@H](CO)NC(=O)[C@H](Cc1cncn1CCCCCCCCc1ccccc1)NC(=O)CCNC(=O)c1ccc(CO)cc1)C(N)=O`, the IC50 (literature IC50, protein: Serine/threonine-protein kinase PLK1, PDB entry 4whh) is 40 nM (active).

For `CC(=O)N[C@@H](Cc1cncn1CCCCCCCCc1ccccc1)C(=O)N[C@@H](CO)C(=O)N[C@H](C(N)=O)[C@@H](C)O[P+](O)(O)O`, where the note is “literature IC50, protein: Serine/threonine-protein kinase PLK1, PDB entry 4rcp”, the IC50 is 4420 nM (active).

With `O=C(C/C=C1\C=C(C(=O)c2ccc(F)cc2)C=N1)C[C@@H](O)C(=O)O`, the IC50 (literature IC50, protein: DNA nucleotidylexotransferase, Tdt core, PDB entry 4iqu) was 580 nM (active).

For `O=C(NO)c1coc(-c2ccccc2C(F)(F)F)n1`, the IC50 (literature IC50, protein: METHIONINE AMINOPEPTIDASE, PDB entry 4a6v) was 1900 nM (active).

With `CN1CCN(c2ccc(N=C3CC(=O)N(c4ccc(Cl)cc4)N=C3c3ncn[nH]3)cc2)CC1`, where the note is “literature IC50, protein: MEMBRANE PRIMARY AMINE OXIDASE, PDB entry 4bty”, the IC50 was 20 nM (active).

In the case of `COC1=CC2=C(C(=O)C1)C(=O)O[C@@H](C)CCCC(=O)[C@@H](O)[C@@H](O)C/C=C/2`, for the setting “literature IC50, protein: Mitogen-activated protein kinase 1, PDB entry 3w55”, the half-maximal inhibitory concentration (IC50) is 80 nM (active).

Consider `COC1=CC2=C(C(=O)C1)C(=O)O[C@H](C)CCCC(=O)[C@@H](O)[C@@H](O)C/C=C/2`, for which the IC50 (literature IC50, protein: Mitogen-activated protein kinase 1, PDB entry 2E14) is 80 nM (active).

As for `NC(=O)c1cccc(N)c1`, the IC50 (literature IC50, protein: Tankyrase-2 TNKS2, PDB entry 4pml) is 30000 nM (active).

Take `CCOc1ccc2cc(-c3nn(C(C)(C)C)c(N)c3C(N)=O)cnc2c1`: under “literature IC50, protein: Calmodulin-domain protein kinase 1 CDPK1, PDB entry 4ona”, the IC50 was 7 nM (active).

`O=C(Nc1ccccc1)Nc1ccc(CCNc2ncnc3oc(-c4ccc(OCCN5CCC(O)CC5)cc4)cc23)cc1`: the IC50 (literature IC50, protein: Aurora kinase A (T288D mutation), PDB entry 4jbp) was 41 nM (active).

In the case of `CN(C)CCOc1ccc(-c2cc3c(NCCc4ccc(NC(=O)Nc5ccccc5)cc4)ncnc3o2)cc1`, under “literature IC50, protein: Aurora kinase A (T288D mutation), PDB entry 4jbo”, the concentration for half-maximal inhibition (IC50) was 24 nM (active).

On to `CC(C)(O/N=C(\C(=O)N[C@H](C=O)[C@@H](CNC(=O)NCc1cc(=O)c(O)cn1O)NS(O)(O)O)c1csc(N)n1)C(=O)O`, for which the IC50 (literature IC50, protein: Penicillin-binding protein 3, PDB entry 4l0l) is 54 nM (active).

Consider `CCN1CCN(c2nc(O)c(Cc3ccc(Cl)c(Cl)c3)s2)CC1`, for which the 50% inhibitory concentration (IC50) (literature IC50, protein: Ectonucleotide pyrophosphatase/phosphodiesterase family member 2, PDB entry 3waw) was 580 nM (active).

`CN1CCN(c2nc(O)c(Cc3ccc(Cl)c(Cl)c3)s2)CC1`: where the note is “literature IC50, protein: Ectonucleotide pyrophosphatase/phosphodiesterase family member 2, PDB entry 3wav”, the IC50 is 180 nM (active).

For `c1ccc2c(c1)[nH]c1cncnc12`, for the setting “literature IC50, protein: DUAL SPECIFICITY PROTEIN KINASE TTK, PDB entry 4bi0”, the IC50 was 58600 nM (active).

Regarding `Cc1cccc(Cc2nn(C(C)(C)C)c3ncnc(N)c23)c1`, the IC50 (literature IC50, protein: Proto-oncogene tyrosine-protein kinase Src, PDB entry 4lgg) was 3 nM (active).

With `O=CN1CCN(c2nc(-c3ccccc3)ns2)CC1`, the IC50 (literature IC50, protein: Fatty-acid amide hydrolase 1, PDB entry 4hbp) was 3.8 nM (active).

Turning to `N=CCNC(=O)[C@@H]1C[C@@H](S(=O)(=O)c2ccccc2)C[C@H]1C(=O)N1CCOCC1`, for the setting “literature IC50, protein: CATHEPSIN S, PDB entry 4bsq”, the half-inhibitory concentration (IC50) was 0.7 nM (active).

Take `C=C1CC[C@@H](O[C@H]2C[C@@](O)([C@H](C)NC(=O)c3[nH]c(C)c(Cl)c3Cl)[C@H](O)[C@@H](C)O2)[C@@H]2C=C[C@H](C)[C@H](/C(O)=C3/C(=O)[C@H](C(C)C)N([C@@H]4O[C@@H](C)[C@@H](OC(N)=O)[C@@H](OC(C)=O)[C@H]4OC)C3=O)[C@@H]12`: the IC50 (literature IC50, protein: DNA GYRASE SUBUNIT B GyrB24, PDB entry 4urm) was 9 nM (active) and the IC50 (literature IC50, protein: DNA TOPOISOMERASE IV, B SUBUNIT ParE43, PDB entry 4url) was 500 nM (active).

Consider `C/C=C\NC(=O)Nc1nc2cc(-c3cccnc3)c(=O)n(CCC(C)C)c2s1`, for which the IC50 (literature IC50, protein: Topoisomerase IV subunit B, PDB entry 4mot) is 50 nM (active).

On to `COc1cc(-c2n[nH]c3ccc(C[C@@H](C#N)C(=O)NC(C)(C)CO)cc23)cc(OC)c1OC`, for which the IC50 (literature IC50, protein: Ribosomal protein S6 kinase alpha-3 (T493M muation), PDB entry 4jg8) was 2.5 nM (active).

Take `O=C1N=Nc2nnc(-c3c(-c4ccccc4)nn4ccccc34)cc21`: the IC50 (literature IC50, protein: Insulin receptor (K1278N mutation), PDB entry 4ibm) was 1800 nM (active).

`Cc1ccccc1S(=O)(=O)N(CCN(Cc1cncn1C)c1ccc(C=N)cc1)CC1CCN(C(=O)OC(C)(C)C)CC1`: under “literature IC50, protein: CaaX farnesyltransferase alpha subunit Ram2, PDB entry 4lnb”, the IC50 was 275 nM (active).

Regarding `COc1ccccc1-c1noc2nc(C)[nH]c(=O)c12`, the IC50 (literature IC50, protein: Class III chitinase ChiA1, PDB entry 4tx6) was 2600 nM (active).

For `CC[C@H](C)[C@H](NC(=O)[C@@H](c1cc(Cl)cc(Cl)c1)N(C)C)C(=O)NCc1ccnc(C=N)n1`, the IC50 (literature IC50, protein: Protease AVP8, PDB entry 4pis) was 60 nM (active).

Consider `COc1ccc([C@]2(C)CCSC(N)N2)cc1` (stereo not given in full), for which, where the note is “literature IC50, protein: BETA-SECRETASE 1, PDB entry 4bek”, the IC50 was 41200 nM (active).

For `O[P+](O)(O)C(Nc1ncnc2sc(-c3ccc(C4C=C4)cc3)cc12)[P+](O)(O)O`, the 50% inhibitory concentration (IC50) (literature IC50, protein: Farnesyl pyrophosphate synthase, human FPPS, PDB entry 4l2x) is 39 nM (active).

Regarding `Cc1ccc(-c2cc3c(NC([P+](O)(O)O)[P+](O)(O)O)ncnc3s2)cc1`, the IC50 (literature IC50, protein: Farnesyl pyrophosphate synthase, human FPPS, PDB entry 4jvj) was 22 nM (active).
